Our source for the Potency, max response and activity change, positive = activation values is PubChem BioAssay (Tox21).

Unmarked numbers belong to inactive results. Records with an inconclusive call do not appear. Calls of active or inactive are those of the source. Unless noted, calls follow the shape of the dose curve; as a rule, active = well fitted curve in the direction sought with a large enough effect in the repeat runs; inconclusive = weak or mixed curves; inactive = no such curve, though single readings can be large; an effect the other way counts as inactive or inconclusive.

A short description of test [1]: qHTS assay to identify small molecule agonists of the hypoxia (HIF-1) signaling pathway - cell viability counter screen (AID 1224844; calls by dose curve; also: nearly all actives have a fitted effect of over 50% in size). The essentials: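 HRE-bla ME-180 cells, 2,000/well in 0.5% dialyzed FBS medium, treated 17 h at 37C with compounds. Viability read in the same wells as the bla reporter, by CellTiter-Glo luminescence after 30 min at room temperature.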

Test [2] can be described thus: qHTS assay to identify small molecule agonists of H2AX (AID 1224845; active = well fitted activation curve with a large enough effect in the signal ratio in the repeat runs, not every such curve was filed as active; the % refers to the signal ratio). In short, it runs like this:
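Wild-type CHO-K1 cells, plated overnight, exposed 3hr at 37C to 15 concentrations (0.76% DMSO final). Lysed, then HTRF anti-pH2AX (S139) cryptate and anti-H2AX-d2 antibodies, 24 hr room temperature; 665/620 nm emission read.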

A short description of test [3]: qHTS assay to identify small molecule agonists of the hypoxia (HIF-1) signaling pathway (AID 1224846; active = well fitted activation curve with a large enough effect in the signal ratio in the repeat runs, not every such curve was filed as active; the % refers to the signal ratio). In short, it runs like this:
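HRE-bla ME-180 beta-lactamase reporter cells in medium with 0.5% dialyzed FBS, pre-incubated 5 h then exposed to compounds 17 h at 37C, 5% CO2; reporter induction read with CCF4-AM FRET substrate.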

Test [4] can be described thus: qHTS assay to identify small molecule agonists of H2AX - cell viability counter screen (AID 1224847; calls by dose curve; also: nearly all actives have a fitted effect of over 30% in size; also: potency is read from the fitted curve at half-maximal effect). The essentials: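 Read-out: CellTiter-Glo luminescence, 30 min RT. Cells: wild-type CHO-K1, 1000/well, 10% FBS, plated overnight at 37C. Treatment: 15 concentrations, 3 hr, 37C, 0.76% DMSO.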
A short description of test [5]: qHTS RealTime-Glo MT Cell Viability Assay in HepG2 cells - 24 hour (AID 1224867). Also: nearly all actives have a fitted effect of over 50% in size. The essentials:
(§1)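 HepG2 cells (600/well) were dispensed with RealTime-Glo reagents, incubated 5 h at 37 °C, then treated with compounds in DMSO for up to 40 h. Nonlytic NanoLuc luminescence reflecting viable cells was read at each stated time point.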

Test [6] in a line: qHTS RealTime-Glo MT Cell Viability Assay in HEK293 cells - 32 hour (AID 1224868). Also: top concentration of the series differs between compounds; nearly all actives have a fitted effect of over 50% in size. In short, it runs like this: (§2)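 HEK293 cells seeded with NanoLuc/prosubstrate reagent, rested 5 h at 37 C, then dosed and kept at 37 C up to 40 h. Nonlytic real-time luminescence from viable cells read at 0, 8, 16, 24, 32 and 40 h.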
The nature of test [7]: A CellTox Green Cytotoxicity Assay to monitor cytotoxicity in HEK293 cells - 0 hour (AID 1224869). Also: nearly all actives have a fitted effect of over 50% in size. The essentials: (§3)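 HEK293 cells, 600/well, were preincubated 5 hours and then exposed to compounds at 37 C for up to 40 hours. A cell-impermeant cyanine dye staining dead-cell DNA was read by fluorescence at 0, 8, 16, 24, 32 and 40 h time points.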
Test [8] in a line: qHTS RealTime-Glo MT Cell Viability Assay in HepG2 cells - 40 hour (AID 1224870). Also: nearly all actives have a fitted effect of over 50% in size. The essentials:
(§4)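 HepG2 cells (600/well) mixed with RealTime-Glo MT reagent, settled 5 h at 37 C/5% CO2 before compound addition. Nonlytic NanoLuc luminescence from viable-cell prosubstrate reduction read repeatedly during 40 h treatment at 37 C.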

A short description of test [9]: A CellTox Green Cytotoxicity Assay to monitor cytotoxicity in HEK293 cells - 40 hour (AID 1224871). Also: nearly all actives have a fitted effect of over 45% in size. In short, it runs like this:
as §3

A short description of test [10]: qHTS RealTime-Glo MT Cell Viability Assay in HEK293 cells - 16 hour (AID 1224872). The essentials: as §2
A short description of test [11]: qHTS RealTime-Glo MT Cell Viability Assay in HepG2 cells - 8 hour (AID 1224873). Also: nearly all actives have a fitted effect of over 55% in size. The essentials:
as §4

Test [12] is described as follows: qHTS RealTime-Glo MT Cell Viability Assay in HEK293 cells - 40 hour (AID 1224874). Also: nearly all actives have a fitted effect of over 50% in size. The settings on record: RealTime-Glo luminescence; max response: active compounds read low. The essentials:
(§5)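 600 cells/well were plated with the nonlytic NanoLuc/prosubstrate reagent, pre-incubated 5 h, then given 23 nL of compound in DMSO. Incubation at 37 C for 40 h, with luminescence from viable-cell-reduced substrate read repeatedly from 0 h.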

Test [13] can be described thus: A CellTox Green Cytotoxicity Assay to monitor cytotoxicity in HEK293 cells - 24 hour (AID 1224875). Also: nearly all actives have a fitted effect of over 45% in size. The essentials: as §3
The nature of test [14]: A CellTox Green Cytotoxicity Assay to monitor cytotoxicity in HepG2 cells - 16 hour (AID 1224876). Also: nearly all actives have a fitted effect of over 45% in size. In short, it runs like this:
(§6)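 HepG2 cells, 600/well, preincubated 5 h with CellTox Green dye, then exposed to Tox21 compounds in DMSO at 37 C for up to 40 h. Dead-cell DNA fluorescence read at the indicated time point.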

A short description of test [15]: qHTS RealTime-Glo MT Cell Viability Assay in HepG2 cells - 32 hour (AID 1224877). Also: nearly all actives have a fitted effect of over 55% in size. The essentials:
as §1

Test [16] is described as follows: A CellTox Green Cytotoxicity Assay to monitor cytotoxicity in HepG2 cells - 24 hour (AID 1224878). Also: nearly all actives have a fitted effect of over 45% in size. In short, it runs like this:
as §6

Test [17] in a line: A CellTox Green Cytotoxicity Assay to monitor cytotoxicity in HepG2 cells - 40 hour (AID 1224879). Also: nearly all actives have a fitted effect of over 40% in size. The essentials: as §6
Test [18] is described as follows: qHTS RealTime-Glo MT Cell Viability Assay in HEK293 cells - 0 hour (AID 1224880). The essentials:
as §5

Test [19] in a line: qHTS assay to identify small molecule antagonists of the estrogen related receptor (ERR) signaling pathway from Tox21 library (AID 1224848). Also: nearly all actives have a fitted effect of over 50% in size. Also: potency is read from the fitted curve at half-maximal effect. The essentials:
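ERR reporter cell line (from NTP) seeded 2,000 cells/well, rested 6 h at 37 C/5% CO2, then pin-dosed with compounds in DMSO. After 18 h at 37 C, ONE-Glo added; luminescence read after 30 min at room temperature.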

A short description of test [20]: qHTS assay to identify small molecule agonists of the estrogen related receptor (ERR) signaling pathway from Tox21 library (AID 1224849; calls by dose curve; also: nearly all actives have a fitted effect of over 15% in size). As to conditions: ERR reporter cell line, ONE-Glo luciferase, 18 h; at 92.4 µM (top of the series) unless noted. The essentials:
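ERR reporter cells (NTP line) pre-incubated 6 hours at 37 C, then exposed to compounds for 18 hours at 37 C. ONE-Glo luciferase luminescence was read after 30 minutes at room temperature.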
% is scaled to controls: 0 for no effect and ±100 for the full control effect.

As to `CCCN`, the Potency result in [1], in test [2], in test [3], in [4], in test [5] and in test [6] was “inactive” in each case. Also, the Potency entry in test [7], in test [8], in [9], in [10], in [11] and in [13] was “inactive” throughout. For the same compound, the Potency result in [14], in [15], in [16], in test [17] and in test [18] was “inactive” each time. Besides, the max response in [12] is -0.242%.
With `Cc1nn(-c2cc(NS(C)(=O)=O)c(Cl)cc2Cl)c(=O)n1C(F)F`, the Potency entry in test [1], in test [2], in [3], in test [4], in test [19] and in test [5] was “inactive” each time. In addition, the Potency result in test [6], in [7], in [8], in [9], in [10] and in [11] was “inactive” each time. The Potency entry in test [13], in [14], in test [15], in test [16], in [17] and in test [18] was “inactive” each time. In [20], the activity change, positive = activation is -8.62%. Moreover, the max response in [12] is 1.81%.
In the case of `CCNS(=O)(=O)C(F)(F)C(F)(F)C(F)(F)C(F)(F)C(F)(F)C(F)(F)C(F)(F)C(F)(F)F`, the Potency result in test [1], in [2], in test [3], in [4], in [5] and in [6] was “inactive” throughout. The Potency result in test [7], in [8], in test [9], in [11], in [13] and in test [14] was “inactive” each time. Further, the Potency entry in [15], in test [16], in [17] and in test [18] was “inactive” in each case. Besides, the activity change, positive = activation in test [20] was -10.2%. Moreover, in test [12], the max response is 23.4%.
In the case of `Cc1cc2c3c(c1)C(c1ccccc1)=N[C@@H](NC(=O)c1ccncc1)C(=O)N3CC2`, the Potency entry in test [1], in [2], in test [3], in test [4], in test [19] and in test [5] was “inactive” each time. Also, the Potency result in [6], in test [7], in test [8], in test [9], in [10] and in test [11] was “inactive” each time. The Potency entry in test [13], in test [14], in [15], in [16], in [17] and in test [18] was “inactive” each time. In [20], the activity change, positive = activation is -15.6%.
`Oc1cc(Cl)cc(Cl)c1`: the Potency entry in test [1], in [2], in [3], in test [5], in [7] and in [8] was “inactive” each time. Further, the Potency result in test [11], in test [14], in test [15], in test [16], in test [17] and in test [18] was “inactive” in each case. The Potency in test [4] was 90.7 µM (active); in test [19], 61.8 µM (active). The activity change, positive = activation in [20] was -48.8%.
With `O=C(CCCCl)c1ccc(F)cc1`, the Potency entry in [1], in test [2], in test [3], in [4], in test [19] and in test [5] was “inactive” in each case. The Potency entry in test [6], in test [7], in test [8], in test [9], in [10] and in test [11] was “inactive” throughout. The Potency entry in test [13], in test [14], in test [15], in [16], in [17] and in test [18] was “inactive” in each case. Further, the activity change, positive = activation in [20] is 7.87% [at 42.5 µM]. The max response in [12] was -0.41%.
Turning to `ClCBr`, the Potency entry in test [1], in test [2], in test [3], in test [4], in test [5] and in test [6] was “inactive” each time. Further, the Potency entry in test [7], in [8], in test [9], in test [10], in test [11] and in test [13] was “inactive” throughout. Further, the Potency entry in [14], in test [15], in test [16], in test [17] and in [18] was “inactive” each time. In test [20], the activity change, positive = activation is 5.96%. In test [12], the max response was 7.13%.
